In PubChem BioAssay AID504773 (Broad Institute, 2011):
Results with a measured potency or affinity are listed apart. The source made the active and inactive calls.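 The calls were made as follows: active = polarization signal falls with dose and the fitted half-maximal concentration is at or below ten times the sample's top valid dose; inconclusive = flat curve at 30 to 70% inhibition, or poor fit; inactive = signal rises, flat within 30%, or potency beyond limit.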

These compounds were tested against Golgi-associated PDZ and coiled-coil motif-containing protein (Homo sapiens) (UniProt Q9HD26) (assay: CAL PDZ peptide-binding inhibitors, dose response, biochemical, fluorescence polarization, Cerulean-tagged CAL PDZ, cherry-picks (AID 504773;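 also: 0% = DMSO neutral wells and -100% = excess unlabeled competitor peptide wells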)). Conditions: 1 h; series mostly up to 50 µM; activity change, negative = inhibition: at the top concentration.

Activity change, negative = inhibition, inactive:
CS(=O)(=O)N(CC(=O)N1CCOCC1)c1cccc(F)c1 6.89%, COc1ccc(C(=O)NC2(C(F)(F)F)C(=O)Nc3c2c(=O)[nH]c(=O)n3CCc2ccc(OC)c(OC)c2)cc1 (stereo unspecified) 35.8%, O=C(Oc1c(CN2CCOCC2)cc(Cl)c2cccnc12)c1ccc(F)cc1 -18%, O=C(CSc1nc2c(sc3ccccc32)c(=O)n1Cc1ccccc1)NCC1CCCO1 (stereo unspecified) 13.4%, Cc1ccccc1-n1c(C)c(C#N)c(=O)c(-[n+]2ccccc2)c1[S-] -36.7%, O=S(=O)(/N=C(/Nc1ccc(Cl)c(S(=O)(=O)N2CCOCC2)c1)c1ccc(F)cc1)c1ccccc1 -11%, Cn1c(=O)c2c(nc(SCC(=O)NCC3CCCO3)n2Cc2ccc(F)cc2)n(C)c1=O (stereo unspecified) -69.9%, C(=C/c1nccc2c1[nH]c1ccccc12)/c1ccc2c(c1)OCO2 -6.34%, CCCNC(=O)C(=O)NCC1CCCN1CC (stereo unspecified) -64.5%, O=C(CSc1nccc(=O)[nH]1)Nc1ccc(Oc2ccccc2)cc1 -22.5%, O=C(Nc1nccs1)c1ccc(F)c(S(=O)(=O)N2CCOCC2)c1 23.6%, CC(C)CNC(=O)CN1C(=O)NC(Cc2c[nH]c3ccccc23)C1=O (stereo unspecified) 13.9%, CN1CC(=O)N(CC(=O)Nc2ccc(Br)cc2F)C1=O 7.33%, CO[C@H]1O[C@H](C)[C@@H](O)C[C@H]1NC(=O)OCc1ccccc1 -71%, NC(=O)C1CCN(c2ncccc2[N+](=O)[O-])CC1 -12.7%, O=C(Nc1cc(Cl)ccc1N1CCOCC1)c1ccc2c(c1)OCCO2 -28%, O=C1OC2(CCCCC2)OC(=O)C1=CNc1nc2ccccc2s1 6.24%, COc1ccc(NC(=O)c2ccc3c(c2)NC(=O)CO3)cc1OC -10.7%, CCc1nnc(NS(=O)(=O)c2ccc(NC(=O)CCC(=O)O)cc2)s1 -39.5%, CSc1ccccc1NC(=O)C1CC(c2c(F)cccc2Cl)=NO1 (stereo unspecified) -8.91%, COc1ccc(C(C)=O)cc1COC(=O)CNC(=O)c1ccccc1F -10.4%, Cc1ccccc1N1CCN(S(=O)(=O)c2ccccc2)CC1 5.45%, Cc1cc(NC(=O)Cc2ccc(Br)cc2)no1 -28.3%, Cc1nn(C)cc1CN(C)C(=O)c1nn2c(c1Br)NC(c1cccs1)CC2C(F)(F)F (stereo unspecified) 23.8%, c1ccc(C2Nc3ccccc3Oc3ccccc32)cc1 (stereo unspecified) 29.6%, CC(NS(=O)(=O)c1ccc(Cl)c(Cl)c1)C(=O)OCC(=O)Nc1ccc2c(c1)OCO2 (stereo unspecified) 1.21%, COc1ccc(/C=N/NC(=O)c2cccc(C(F)(F)F)c2)cc1 19.1%, CCOc1c(Cl)cc(CNc2nnnn2C)cc1OC 0.869%, C=CCOc1c(Cl)cc(CNn2cn[nH]c2=S)cc1OC 29.5%, O=P(O)(COc1ccccc1)COc1ccccc1 1.96%, CC(C)=Cc1oc2ccc([N+](=O)[O-])cc2c1N1CCOCC1 14.7%, O=C(OCC(=O)N1CCOCC1)c1ccc[nH]c1=O 33.5%, Cc1ccc(S(=O)(=O)N2CCN(CCC#N)CC2)cc1 9.54%, COc1ccc(C2/C(=C(/O)c3ccc(C)cc3)C(=O)C(=O)N2C)c(OC)c1 (stereo unspecified) -22.7%, O=C(COC(=O)c1cccnc1Cl)Nc1ccc2c(c1)OCO2 2.18%, O=C(NC1(C(F)(F)F)NC(=O)N(C2CCCCC2)C1=O)C1CC1 (stereo unspecified) -4.96%
